Numbering of substitutions follows the chain as printed.
Columns and labels:
Test in all cases: HT-SELEX; high values mean tight binding
Details in all cases: protein: recombinant; vector His6-GST; dsDNA, one strand shown
SALL4 ZFC4 WT (HT-SELEX) = molecular target: T1, SALL4 ZFC4 WT (HT-SELEX) (Mus musculus, UniProt Q8BX22 870-940)
T1 sequence: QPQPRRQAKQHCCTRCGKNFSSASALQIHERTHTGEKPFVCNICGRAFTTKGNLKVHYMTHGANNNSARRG
How it was run: (§1)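 Binding signal is expressed as fold change in each canonical k-mer's read fraction over the initial random library. To obtain it, 1 µg of purified recombinant mouse SALL4 zinc finger cluster 4 (residues 870–940) was incubated for 10 min at room temperature with library DNA (1.5 µg first cycle, 200 ng later cycles) in 100 µl of 10 mM Tris–HCl pH 7.5, 50 mM NaCl, poly(dI-dC) and DTT. Ni2+ bead-captured complexes went through washing, PCR amplification and reselection for up to 6 cycles, in triplicate, before MiSeq sequencing and scanning for 6-mers.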

[1] = molecular target: T2, SALL4 ZFC4 R900W (HT-SELEX) (Mus musculus, UniProt Q8BX22 870-940, R900W)
T2 sequence: T1 sequence with R31W
How it was run: as §1

[2] = molecular target: T3, SALL4 ZFC4 G921D (HT-SELEX) (Mus musculus, UniProt Q8BX22 870-940, G921D)
T3 sequence: T1 sequence with G52D
How it was run: as §1

Sequence CTGGGA has a binding signal (SALL4 ZFC4 WT (HT-SELEX)) of 0.455 ± 0.0297 fold-change vs cycle 0, a binding signal [1] of 0.528 ± 0.00656 fold-change vs cycle 0 and a binding signal [2] of 0.594 ± 0.0357 fold-change vs cycle 0.
AGATGC gave a binding signal (SALL4 ZFC4 WT (HT-SELEX)) of 0.625 ± 0.0322 fold-change vs cycle 0, a binding signal [1] of 0.721 ± 0.0174 fold-change vs cycle 0 and a binding signal [2] of 0.833 ± 0.0268 fold-change vs cycle 0.
GTCTTA gave a binding signal (SALL4 ZFC4 WT (HT-SELEX)) of 1.27 ± 0.0474 fold-change vs cycle 0, a binding signal [1] of 1.39 ± 0.0618 fold-change vs cycle 0 and a binding signal [2] of 1.35 ± 0.0901 fold-change vs cycle 0.
CTTTAC showed a binding signal (SALL4 ZFC4 WT (HT-SELEX)) of 1.34 ± 0.0196 fold-change vs cycle 0, a binding signal [1] of 1.5 ± 0.0474 fold-change vs cycle 0 and a binding signal [2] of 1.36 ± 0.0809 fold-change vs cycle 0.
AAAAGA gave a binding signal (SALL4 ZFC4 WT (HT-SELEX)) of 1.8 ± 0.0481 fold-change vs cycle 0, a binding signal [1] of 1.94 ± 0.106 fold-change vs cycle 0 and a binding signal [2] of 1.7 ± 0.125 fold-change vs cycle 0.
With CAGCTA the binding signal (SALL4 ZFC4 WT (HT-SELEX)) was 0.637 ± 0.0596 fold-change vs cycle 0, the binding signal [1] was 0.727 ± 0.0267 fold-change vs cycle 0 and the binding signal [2] was 0.82 ± 0.0545 fold-change vs cycle 0.
In the case of GCTTAC, the binding signal (SALL4 ZFC4 WT (HT-SELEX)) is reported as 0.774 ± 0.0137 fold-change vs cycle 0, the binding signal [1] is reported as 0.852 ± 0.0208 fold-change vs cycle 0 and the binding signal [2] is reported as 0.908 ± 0.0208 fold-change vs cycle 0.
Work on CTTCCA yielded a binding signal (SALL4 ZFC4 WT (HT-SELEX)) of 0.834 ± 0.0174 fold-change vs cycle 0, a binding signal [1] of 0.975 ± 0.0211 fold-change vs cycle 0 and a binding signal [2] of 1.02 ± 0.0304 fold-change vs cycle 0.
Work on CGTTAC yielded a binding signal (SALL4 ZFC4 WT (HT-SELEX)) of 0.817 ± 0.0239 fold-change vs cycle 0, a binding signal [1] of 0.932 ± 0.0341 fold-change vs cycle 0 and a binding signal [2] of 0.941 ± 0.0136 fold-change vs cycle 0.
AACACT showed a binding signal (SALL4 ZFC4 WT (HT-SELEX)) of 1.28 ± 0.027 fold-change vs cycle 0, a binding signal [1] of 1.39 ± 0.0403 fold-change vs cycle 0 and a binding signal [2] of 1.33 ± 0.0261 fold-change vs cycle 0.
ATCTGC showed a binding signal (SALL4 ZFC4 WT (HT-SELEX)) of 0.624 ± 0.0226 fold-change vs cycle 0, a binding signal [1] of 0.711 ± 0.0187 fold-change vs cycle 0 and a binding signal [2] of 0.798 ± 0.0337 fold-change vs cycle 0.
CGTTCA showed a binding signal (SALL4 ZFC4 WT (HT-SELEX)) of 0.712 ± 0.0321 fold-change vs cycle 0, a binding signal [1] of 0.811 ± 0.0256 fold-change vs cycle 0 and a binding signal [2] of 0.871 ± 0.0211 fold-change vs cycle 0.
With AATTAT the binding signal (SALL4 ZFC4 WT (HT-SELEX)) was 4.89 ± 0.536 fold-change vs cycle 0, the binding signal [1] was 2.6 ± 0.249 fold-change vs cycle 0 and the binding signal [2] was 2.25 ± 0.303 fold-change vs cycle 0.
With ACGTCC the binding signal (SALL4 ZFC4 WT (HT-SELEX)) was 0.359 ± 0.021 fold-change vs cycle 0, the binding signal [1] was 0.454 ± 0.0124 fold-change vs cycle 0 and the binding signal [2] was 0.562 ± 0.0557 fold-change vs cycle 0.
Work on AATAAA yielded a binding signal (SALL4 ZFC4 WT (HT-SELEX)) of 3.71 ± 0.274 fold-change vs cycle 0, a binding signal [1] of 2.68 ± 0.197 fold-change vs cycle 0 and a binding signal [2] of 2.21 ± 0.297 fold-change vs cycle 0.
Work on ATTAGC yielded a binding signal (SALL4 ZFC4 WT (HT-SELEX)) of 1.14 ± 0.0454 fold-change vs cycle 0, a binding signal [1] of 1.18 ± 0.016 fold-change vs cycle 0 and a binding signal [2] of 1.2 ± 0.034 fold-change vs cycle 0.
Work on AAGACT yielded a binding signal (SALL4 ZFC4 WT (HT-SELEX)) of 1.29 ± 0.0445 fold-change vs cycle 0, a binding signal [1] of 1.49 ± 0.0431 fold-change vs cycle 0 and a binding signal [2] of 1.4 ± 0.0897 fold-change vs cycle 0.
Work on AGACAC yielded a binding signal (SALL4 ZFC4 WT (HT-SELEX)) of 0.683 ± 0.0462 fold-change vs cycle 0, a binding signal [1] of 0.821 ± 0.037 fold-change vs cycle 0 and a binding signal [2] of 0.923 ± 0.0183 fold-change vs cycle 0.
CAAAGA was tested, and the binding signal (SALL4 ZFC4 WT (HT-SELEX)) was 1.18 ± 0.0383 fold-change vs cycle 0, the binding signal [1] was 1.34 ± 0.0673 fold-change vs cycle 0 and the binding signal [2] was 1.28 ± 0.0399 fold-change vs cycle 0.
AGGTTA gave a binding signal (SALL4 ZFC4 WT (HT-SELEX)) of 1.49 ± 0.0813 fold-change vs cycle 0, a binding signal [1] of 1.57 ± 0.127 fold-change vs cycle 0 and a binding signal [2] of 1.44 ± 0.162 fold-change vs cycle 0.
Sequence AAAAAT has a binding signal (SALL4 ZFC4 WT (HT-SELEX)) of 3.83 ± 0.465 fold-change vs cycle 0, a binding signal [1] of 2.16 ± 0.197 fold-change vs cycle 0 and a binding signal [2] of 1.9 ± 0.223 fold-change vs cycle 0.
GATTCC showed a binding signal (SALL4 ZFC4 WT (HT-SELEX)) of 0.9 ± 0.0488 fold-change vs cycle 0, a binding signal [1] of 0.964 ± 0.0255 fold-change vs cycle 0 and a binding signal [2] of 1.03 ± 0.0179 fold-change vs cycle 0.
In the case of CATAGG, the binding signal (SALL4 ZFC4 WT (HT-SELEX)) is reported as 0.854 ± 0.0242 fold-change vs cycle 0, the binding signal [1] is reported as 0.918 ± 0.0253 fold-change vs cycle 0 and the binding signal [2] is reported as 0.978 ± 0.022 fold-change vs cycle 0.
Sequence AGCGAA has a binding signal (SALL4 ZFC4 WT (HT-SELEX)) of 0.492 ± 0.0304 fold-change vs cycle 0, a binding signal [1] of 0.566 ± 0.0332 fold-change vs cycle 0 and a binding signal [2] of 0.686 ± 0.0519 fold-change vs cycle 0.
AAGTTA gave a binding signal (SALL4 ZFC4 WT (HT-SELEX)) of 2.21 ± 0.185 fold-change vs cycle 0, a binding signal [1] of 2.17 ± 0.193 fold-change vs cycle 0 and a binding signal [2] of 1.9 ± 0.254 fold-change vs cycle 0.
Work on CCTGTA yielded a binding signal (SALL4 ZFC4 WT (HT-SELEX)) of 0.809 ± 0.0421 fold-change vs cycle 0, a binding signal [1] of 0.915 ± 0.0586 fold-change vs cycle 0 and a binding signal [2] of 0.974 ± 0.0591 fold-change vs cycle 0.
Work on ATTGGA yielded a binding signal (SALL4 ZFC4 WT (HT-SELEX)) of 1.3 ± 0.0815 fold-change vs cycle 0, a binding signal [1] of 1.36 ± 0.0818 fold-change vs cycle 0 and a binding signal [2] of 1.33 ± 0.0804 fold-change vs cycle 0.
TCCGGA gave a binding signal (SALL4 ZFC4 WT (HT-SELEX)) of 0.375 ± 0.0195 fold-change vs cycle 0, a binding signal [1] of 0.451 ± 0.0492 fold-change vs cycle 0 and a binding signal [2] of 0.552 ± 0.107 fold-change vs cycle 0.
TCAAAA gave a binding signal (SALL4 ZFC4 WT (HT-SELEX)) of 1.67 ± 0.118 fold-change vs cycle 0, a binding signal [1] of 1.58 ± 0.0814 fold-change vs cycle 0 and a binding signal [2] of 1.5 ± 0.116 fold-change vs cycle 0.
GTCAAC gave a binding signal (SALL4 ZFC4 WT (HT-SELEX)) of 0.711 ± 0.0163 fold-change vs cycle 0, a binding signal [1] of 0.867 ± 0.00955 fold-change vs cycle 0 and a binding signal [2] of 0.934 ± 0.0287 fold-change vs cycle 0.

From paper PMC9838217, “Structure of SALL4 zinc finger domain reveals link between AT-rich DNA binding and Okihiro syndrome”
